Records with an inconclusive call do not appear. A call without a number means that no potency is given here. Unmarked numbers belong to inactive results. Calls of active or inactive are those of the source. Calls come from the whole dose curve; as a rule, active = well fitted curve in the direction sought with a large enough effect; inconclusive = small, poorly fitted or top-dose-only effect, or another doubt; inactive = no such curve, though single readings can be large; an effect the other way counts as inactive or inconclusive.
Tests used:
Es-2 = assay: Primary qHTS to identify gynecologic anti-cancer compounds using libraries of approved drugs and bioactive compounds (AID 1345084); conditions: Gynecologic cancer cell panel viability, ATPlite luminescence, 48 h; series mostly up to 57.5 µM; note: nearly all actives have a fitted effect of over 55% in size
Method in brief: (§1)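 Cytotoxicity screen measuring ATP content by luciferase luminescence. Each compound is applied at five concentrations for 48 h at 37 C with 5% CO2.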

HeLa = assay: as above; conditions: Gynecologic cancer cell panel viability, ATPlite luminescence, 48 h; series mostly up to 57.5 µM
Method in brief: as §1

Hek293T = assay: as above; conditions: Gynecologic cancer cell panel viability, ATPlite luminescence, 48 h, control line for the selectivity index; series mostly up to 57.5 µM
Method in brief: as §1

JEG-3 = assay: as above; conditions: Gynecologic cancer cell panel viability, ATPlite luminescence, 48 h; series mostly up to 57.5 µM
Method in brief: as §1

OV90 = assay: as above; conditions: Gynecologic cancer cell panel viability, ATPlite luminescence, 48 h; series mostly up to 57.5 µM
Method in brief: as §1

PA-1 = assay: as above; conditions: Gynecologic cancer cell panel viability, ATPlite luminescence, 48 h; series mostly up to 57.5 µM
Method in brief: as §1

SKOV3 = assay: as above; conditions: Gynecologic cancer cell panel viability, ATPlite luminescence, 48 h; series mostly up to 57.5 µM
Method in brief: as §1

Tov-21-G = assay: as above; conditions: Gynecologic cancer cell panel viability, ATPlite luminescence, 48 h; series mostly up to 57.5 µM
Method in brief: as §1

Tov112D = assay: as above; conditions: Gynecologic cancer cell panel viability, ATPlite luminescence, 48 h; series mostly up to 57.5 µM
Method in brief: as §1

[1] = Drug repurposing screens with cells derived from glioblastoma tumor samples (AID 1345199); conditions: GBM patient neurospheres viability, ATP luminescence, 48 h; note: nearly all actives have a fitted effect of over 40% in size; note: potency is the fitted concentration of half-maximal effect
Method in brief: (§2)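 Four patient lines of CD133+ GBM neurospheres were screened at several concentrations; hits were retested in those lines plus three slower-growing GBM lines, using 48-hour treatment and ATP-based viability.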

astro = assay: as above; conditions: viability, ATP luminescence, 48 h; series mostly up to 45.9 µM
Method in brief: as §2

[2] = at 20 µM (top of the series), tumour line C
[3] = at 21.2 µM (top of the series), tumour line B
[4] = at 21.2 µM (top of the series), tumour line D
[5] = at 21.3 µM (top of the series), tumour line A
[6] = at 45.9 µM (top of the series), tumour line B
[7] = at 45.9 µM (top of the series), tumour line D
[8] = at 46 µM (top of the series), tumour line A
[9] = at 46.1 µM (top of the series), tumour line C

SMILES	Potency (Es-2)	Potency (HeLa)	Potency (Hek293T)	Potency (JEG-3)	Potency (OV90)	Potency (PA-1)	Potency (SKOV3)	Potency (Tov-21-G)	Potency (Tov112D)	activity, negative = cell killing [1, 2] [%]	activity, negative = cell killing [1, 3] [%]	activity, negative = cell killing [1, 4] [%]	activity, negative = cell killing [1, 5] [%]	Potency (astro)	activity, negative = cell killing [1, 6] [%]	activity, negative = cell killing [1, 7] [%]	activity, negative = cell killing [1, 8] [%]	activity, negative = cell killing [1, 9] [%]	Potency ([1]; tumour line A)
CC(C)(C)NCC(O)COc1cccc2c1C[C@H](O)[C@H](O)C2 (stereo partly specified)	inactive	inactive	inactive	inactive	inactive	inactive	inactive	inactive	inactive	-4.25	-2.25	-3.22	-16.2	inactive	–	–	–	–	–
Cc1cc(NS(=O)(=O)c2ccc(N)cc2)nc(C)n1	inactive	inactive	inactive	inactive	inactive	inactive	inactive	inactive	inactive	–	–	–	–	inactive	-14.8	-16.4	-27.1	-10.5	–
CC(=O)O[C@]1(C(C)=O)CC[C@H]2[C@@H]3C=C(Cl)C4=CC(=O)CC[C@]4(C)[C@H]3CC[C@@]21C	inactive	inactive	inactive	inactive	inactive	inactive	inactive	inactive	inactive	–	–	–	–	–	-21.1	–	–	–	–
CC(=O)Nc1ccc(S(=O)(=O)Nc2ccc([N+](=O)[O-])cc2)cc1	inactive	inactive	inactive	inactive	inactive	inactive	inactive	inactive	inactive	–	–	–	–	–	-8.95	-28.3	–	10.9	–
C=C[C@@]1(C)CC(=O)[C@]2(O)[C@@]3(C)[C@@H](O)CCC(C)(C)[C@@H]3[C@H](O)[C@H](OC(C)=O)[C@@]2(C)O1	inactive	inactive	inactive	inactive	inactive	inactive	inactive	inactive	inactive	–	–	–	–	–	7.18	–	–	-36.3	–
OC1C(O)C(O)C(O)C(O)C1O (stereo unspecified)	inactive	inactive	inactive	inactive	inactive	inactive	inactive	inactive	inactive	–	–	–	–	inactive	-13.8	-13.1	-17.2	-1.34	–
COc1cc(C(=O)NCc2ccc(OCCN(C)C)cc2)cc(OC)c1OC	inactive	inactive	inactive	inactive	inactive	inactive	inactive	inactive	inactive	-15.6	-6.09	-9.89	-23.1	inactive	–	–	–	–	–
CC(=O)N[C@@H](CCC(=O)O)C(=O)O	inactive	inactive	inactive	inactive	inactive	inactive	inactive	inactive	inactive	–	–	–	–	inactive	2.35	-7.45	-9.15	-3.96	–
OCCOCCN1CCN(C2=Nc3ccccc3Sc3ccccc32)CC1	inactive	inactive	inactive	inactive	inactive	inactive	inactive	inactive	inactive	–	–	–	–	inactive	-22.8	-20.3	–	1.64	11.2 µM (active)
CCN1CCCC(OC(=O)C(c2ccccc2)c2ccccc2)C1 (stereo unspecified)	inactive	inactive	inactive	inactive	inactive	inactive	inactive	inactive	inactive	-5.6	-12.3	-10.7	–	inactive	–	–	–	–	8.91 µM (active)
CCCCC(CC)COC(=O)/C=C/c1ccc(OC)cc1 (stereo unspecified)	inactive	inactive	inactive	inactive	inactive	inactive	inactive	inactive	inactive	–	–	–	–	inactive	-11.8	-6.07	-26.1	6.67	–
CCOCCn1c(N2CCCN(C)CC2)nc2ccccc21	inactive	inactive	inactive	inactive	inactive	inactive	inactive	inactive	inactive	–	–	–	–	inactive	-14.8	-9.28	–	-16	17.8 µM (active)
CC(C)Cc1ccc(CC(=O)O)cc1	inactive	inactive	inactive	inactive	inactive	inactive	inactive	inactive	inactive	–	–	–	–	inactive	-12.1	-2.06	-12.4	9.2	–
NS(=O)(=O)c1cc2c(cc1Cl)NC(CC1CCCC1)NS2(=O)=O (stereo unspecified)	inactive	inactive	inactive	inactive	inactive	inactive	inactive	inactive	inactive	-10.8	-9.27	-11	-13.5	inactive	–	–	–	–	–
CCCCCCCCCCCCCCC[C@H](O)[C@@H](N)CO	inactive	inactive	inactive	inactive	inactive	inactive	inactive	inactive	inactive	–	–	–	–	–	–	–	–	–	–

— PubChem BioAssay (NCATS)
